This passage reports inhibition results from PubChem BioAssay AID720509 (The Scripps Research Institute Molecular Screening Center, 2013).

Each structure is given as a SMILES string. In all, about 370,000 compounds went through this assay and about 760 (0.21%) were called active. Only a selection was taken, and actives are over-represented in it overall. A number with no mark means an inactive call.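 The calls were made as follows: active = inhibition above a per-campaign cutoff: mean of compounds within control limits plus 3 SD (cut at about 15% in these data); inactive = the rest.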

Fibrinogen beta chain (Homo sapiens), sequence (P02675 whole entry, looked up): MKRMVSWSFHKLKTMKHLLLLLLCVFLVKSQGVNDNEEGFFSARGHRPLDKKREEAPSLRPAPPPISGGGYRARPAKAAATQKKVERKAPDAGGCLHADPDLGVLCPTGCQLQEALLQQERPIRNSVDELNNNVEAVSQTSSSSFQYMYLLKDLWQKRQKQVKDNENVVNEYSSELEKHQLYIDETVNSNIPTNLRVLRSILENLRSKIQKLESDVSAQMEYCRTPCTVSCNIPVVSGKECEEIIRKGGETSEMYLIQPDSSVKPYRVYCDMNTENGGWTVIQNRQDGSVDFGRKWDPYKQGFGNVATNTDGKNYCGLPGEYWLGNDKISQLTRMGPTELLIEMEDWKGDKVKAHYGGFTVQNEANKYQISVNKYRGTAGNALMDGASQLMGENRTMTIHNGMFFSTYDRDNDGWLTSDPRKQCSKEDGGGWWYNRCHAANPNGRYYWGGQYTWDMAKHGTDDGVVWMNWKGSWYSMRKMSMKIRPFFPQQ

This assay addresses Fibrinogen beta chain (Homo sapiens) (UniProt P02675). As to the kind of experiment: small molecules displacing Tn6 from DD(E) complex – biochemical, fluorescence polarization, human fibrin, Tn6 probe, primary screen (AID 720509).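 Also: 0% = median of all compound wells on the plate and 100% = blocking peptide control.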 As to conditions: Fibrin DD(E) TRITC-Tn6 fluorescence polarization displacement; at 8.3 µM; active compounds read high. In general terms: In fluorescence polarisation assays a small probe gives low polarisation when free and higher when bound to something large.
As for `OC(Cn1c2ccccc2c2ccccc21)C[n+]1ccccc1` (stereo not given), the inhibition (usually the drop in the measured response relative to a control, in per cent) was -10%. Then `Cc1cc(N2CCNC[C@@H]2C)ccc1N1CC[C@H](O)C1`, with 15.6% (active); and `COC1=C[C@@H]2[C@@H]3Cc4ccc(OC)c(O)c4[C@]2(CCN3C)CC1=O`, with 5.14%; and `CC(=O)C1(O)CCC2C3CCC4=C(Cl)C(=O)CCC4(C)C3CCC21C` (stereo not given), with -1.79%.

With `CC1CNCCN1c1ccc(Cl)cc1` (stereo not given), the inhibition is 0.71%. Turning to `COc1c(O)ccc2c1-c1c3c(cc4c1C(C2)N(C)CC4)OCO3` (stereo not given), the inhibition is 0.43%.

Consider `COc1ccccc1-n1c(O)c(C=NC2CC2)c(=O)[nH]c1=O`, for which the inhibition was -5.91%.

With `COc1ccc2c(c1O)-c1cccc3c1[C@@H](C2)N(C)CC3`, the inhibition is 15.8% (active). To `Fc1cccc(F)c1CN1CCN(Cc2c(F)cccc2F)CC1` belongs -1.68%; to `CO[C@H]([C@H](C)/C=C/N(C)C=O)[C@@H](C)C(=O)CC[C@H](C)[C@H](O)[C@H](C)[C@H]1OC(=O)/C=C/C(C)=C/[C@H](O)[C@H](OC)C[C@@H]2C=CC[C@@H](C[C@H](OC)[C@@]3(CO3)[C@@H](OC)C[C@@H](OC)[C@@H]1C)O2`, 1.04%.
